# Screening results: PubChem BioAssay, several laboratories
# Mot1-301 SUMO = SUMOylation pathway inhibition by Mot1-301 growth rescue | S. cerevisiae Mot1-301 growth rescue, ATP luminescence, 38.5C; percent above DMSO median, 100 means doubled | growth rescue, % at 18.8 µM | actives 1% (n = 320,000);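 active = every valid replicate shows activation above 250% relative to neutral control wells; inactive = the rest, any valid replicate at or below 250%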;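 also: OY570 slx delta 5 strain wells were the positive control but not used for scaling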
# HIF act = HIF pathway transcriptional activation; U2OS HRE-luciferase reporter, luminescence; normalized: DMSO 0%, desferrioxamine 100%; actives 0.32% (n = 300,000); activation, % at 7.5 µM (by protocol);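 active = mean activation of at least 10% of the iron chelator positive control signal, with at least half of replicates also reaching 10%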
# ALR inh = inhibitors of human sulfhydryl oxidase ALR; purified ALR, DTT oxidation, H2O2 HRP-luminol luminescence; inhibition, % (concentration not given with the values); P55789; actives 3.8% (n = 290,000); AID 485317;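 active = mean replicate inhibition above about 79%, with every replicate also reaching it, limit read from the data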
# Target sequence (P55789 whole entry, looked up): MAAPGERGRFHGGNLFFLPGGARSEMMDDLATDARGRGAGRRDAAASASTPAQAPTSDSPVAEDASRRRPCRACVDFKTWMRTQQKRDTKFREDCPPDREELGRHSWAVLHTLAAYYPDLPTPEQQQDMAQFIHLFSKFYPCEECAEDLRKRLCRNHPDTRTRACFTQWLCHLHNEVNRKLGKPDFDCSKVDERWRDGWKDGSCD
# PfM18AAP inh = blocks P. falciparum M18 aspartyl aminopeptidase; recombinant PfM18AAP, H-Glu-NHMec fluorogenic cleavage; inhibition, % at 7.35 µM; actives 1.2% (n = 290,000);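 active = inhibition above the campaign mean inhibition over all tested compounds plus 3 SD, cut at about 28% in these data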;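 also: 0% = plate median of test compound wells and 100% = 2 mM ZnCl2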
# Numbers without * were called inactive; . = not tested or not shown. Rows were chosen to be rich in hits. Some 5.3% of all compounds tested hit in one or more screens of this group.
SMILES,Mot1-301 SUMO,HIF act,ALR inh,PfM18AAP inh
COc1ccc(-c2nc(CSCC(=O)N3CCN(c4cccc(C)c4)C(C)C3)c(C)o2)cc1OC (configuration not stated),-12,0,99*,-4
O=C1CCCN1CCCNC(=S)Nc1ccc(Nc2ccccc2)cc1,6,0,99*,0
O=C(/C=C/c1ccco1)NC(=S)Nc1ccccn1,23,5,99*,18
Cc1ccc(S(=O)(=O)NNC(=O)C(=O)NNS(=O)(=O)c2ccc(C)cc2)cc1,-7,0,14,16
COc1cc(CNc2ccc3[nH]c(=O)[nH]c3c2)ccc1OCc1ccccc1Cl,18,2,-55,-10
COC(=O)c1c(C(=O)OC)c(-c2ccc(F)cc2)n2c1CSC2,1,0,99*,-6
Cc1cccc(N2CCN(C(=O)CSc3nnnn3C3CC3)CC2)c1C,22,.,-5,.
COc1ccc(-c2nc3cnccn3c2Nc2ccc(C)cc2)cc1,-27,0,86*,-10
O=C1c2ccc([N+](=O)[O-])cc2S(=O)(=O)N1Cc1ccccc1,3,-1,9,11
O=[N+]([O-])c1ccc(O)c(/C=N/n2c(-c3ccccc3)n[nH]c2=S)c1,-14,0,93*,17
COc1ccc(Nc2nc(Cl)nc(NCCO)n2)cc1,1,0,.,3
N#C/C(=C\c1cccnc1)C(=O)Nc1ccc(Cl)cc1,1,0,98*,5
c1ccc2[nH]c(SCc3cn4cccnc4n3)nc2c1,9,1,99*,-6
C=CCn1c(SCc2c(C)noc2C)nnc1C1COc2ccccc2O1 (configuration not stated),99,-1,-24,14
CCOc1ccc(/C=N/NC(=O)c2ccccc2Cl)cc1CN1CC2CC(C1)c1cccc(=O)n1C2 (configuration not stated),76,.,-3,.
O=C(Nc1ccc(O)cc1)c1ccc2c(c1)C(=O)N(Cc1ccco1)C2=O,-2,0,100*,3
C/C(=N\NC(=O)c1nnn(-c2nonc2N)c1C(C)C)c1cc(C)sc1C,14,0,-1,2
CC(=O)Nc1ccc(SC[C@H](C)CN2CC[C@H](O)CCC2=O)cc1,-3,.,98*,.
CC(C)NC(=O)Nc1cccs1,12,-1,97*,3
COc1ccc(N2CCN(C(=O)CCCn3nnnc3CN3CCOCC3)C(C)C2)cc1 (configuration not stated),-3,0,99*,7
CC(C)OC(=O)CSc1nc(N2CCOCC2)c2c(c1C#N)CC(C)(C)OC2,71,0,-17,0
CCOC(=O)C1CCCN(C2=NC(=O)/C(=C/c3ccc(O)c(OCC)c3)S2)C1 (configuration not stated),-28,0,96*,0
Cc1noc(C)c1CSc1nc2ccccc2s1,20,0,.,-6
Cc1ccc(N(CC(=O)N2CCN(c3ccccc3F)CC2)S(=O)(=O)c2c(C)noc2C)cc1,1,0,-3,2
Cc1c(-c2ccnc3cc(C(=O)O)nn23)cnn1C,22,0,0,11
SMILES,Mot1-301 SUMO,HIF act,ALR inh,PfM18AAP inh
COc1ccc(Oc2nc(C)cc(C)c2S(C)(=O)=O)cc1,-13,0,8,1
COc1ccc(/C=C2\CCCc3c2nc2ccccc2c3C(=O)OCC(=O)c2c(N)n(C)c(=O)n(C)c2=O)cc1,-22,-15,.,19
CCn1c(C)nc2cc(C(=O)N/N=C/c3cccc(OC)c3O)ccc21,-9,3,22,13
c1ccc2c(Nc3ccc(N4CCOCC4)cc3)nc(N3CCOCC3)nc2c1,-7,0,92*,-1
O=C(CN1CCC(NC(=O)c2ccccc2F)CC1)Nc1ccc2c(c1)OCO2,667*,0,.,-1
Cc1cc(NN)nc(Cc2ccccc2)n1,35,0,81*,9
O=C(COC(=O)c1cccc(O)c1)Nc1ccc(N2CCOCC2)cc1,175,.,16,.
O=C(Nc1n[nH]c(=S)s1)c1ccc2ccccc2c1,1,2,98*,7
CC(NC(=O)Cc1ccccc1)c1nc2ccccc2[nH]1 (configuration not stated),-4,0,-21,-12
COc1ccc(CCN2C(=O)CC(NNC(=O)c3cccc(O)c3)C2=O)cc1 (configuration not stated),-5,0,95*,3
Cc1cc(C)cc(N(C(=O)CCC(=O)Nc2ccccn2)C(C(=O)NC(C)C)c2ccc(O)cc2)c1 (configuration not stated),-17,-1,.,-13
CC12CCC(C)(c3nc4ccccc4nc31)C2(C)C,13,0,2,-5
O=C(CSc1ncn[nH]1)Nc1ccc(S(=O)(=O)Nc2ncccn2)cc1,6,0,6,30*
Nc1c2c(nc3ccccc13)CSCC2,3,0,-8,.
COc1ccc(/C=C(/C#N)C(=O)Nc2cccc([N+](=O)[O-])c2)cc1C(=O)O,113,0,97*,0
CCNS(=O)(=O)c1ccc(NC(=O)c2c(-c3ccccc3)noc2C)cc1,250,0,-9,-1
O=C(CSc1ncnc2nc[nH]c12)c1ccc([N+](=O)[O-])cc1,-39,2,93*,-7
O=C1SCCC1NS(=O)(=O)c1ccc([N+](=O)[O-])cc1 (configuration not stated),23,0,-12,7
C/C=C/c1cc(OC)c2c(c1)[C@H](C)[C@@H](c1ccc(O)c(OC)c1)O2,-5,0,63,.
C=CCn1c(C)cc(C(=O)CSc2nc3ccccc3o2)c1C,-11,2,57,14
O=C1N(c2ccccc2)C[C@@H]2C[C@@H](c3cccs3)N3CCC[C@@]123,-13,.,-28,-10
CC(=O)NCc1ccc(S(=O)(=O)N/N=C/c2ccc(N(C)C)cc2)cc1,-12,0,98*,6
CN1C(=O)C2(NC(=O)c3ccccc3N2C)c2ccccc21 (configuration not stated),11,0,-2,12
O=C(/C=C/c1ccc(F)cc1)Nc1cccc(S(=O)(=O)N2CCOCC2)c1,24,.,-10,.
CN(C)c1ccc(/C=C/c2cc[n+](C)cc2)cc1,6,0,99*,19
SMILES,Mot1-301 SUMO,HIF act,ALR inh,PfM18AAP inh
Cc1c(NC(=O)C(=O)/C=C(\O)c2ccc(Cl)cc2)c(=O)n(-c2ccccc2)n1C,294*,0,30,1
COc1ccc(CNC(=O)C2(CC(=O)NC(C)(C)C)CCCC2)cc1,-2,0,-3,-3
COCCN(CCOC)S(=O)(=O)c1ccc(C(=O)Nc2sc3c(c2C(N)=O)CCCCC3)cc1,8,2,91*,-1
C/C(=N\Nc1c(Cl)c(Cl)nc(C(=O)O)c1Cl)c1ccc(O)cc1,8,0,.,31*
CCn1c(CC(=O)Nc2ccc(Cl)cc2)nnc1SCC(=O)N1CCOCC1,3,0,.,1
CCOc1ccc(NC(=O)COC(=O)Cc2ccsc2)cc1,1,.,-10,.
